PubChem BioAssay (NCI)
The panel holds about 79,000 compounds, 15% with a hit somewhere; the sample as a whole holds those more often. Calls of active or inactive are those of the source. Cut-off read from the data, not from the text of the source: active = growth inhibition above about 70%; inactive = the rest.

Assays:
[1] = NCI Yeast Anticancer Drug Screen. Data for the rad14 strain (AID 159);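 note: 0% = growth of vehicle-treated control cultures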; conditions: S. cerevisiae rad14 strain growth inhibition, active compounds read high
In short: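 Growth inhibition vs vehicle controls; genetically altered yeast strain (DNA damage repair defect) treated with test compounds.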

[2] = NCI Yeast Anticancer Drug Screen. Data for the sgs1 mgt1 strain (AID 161);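 note: 0% = growth of cultures given vehicle only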; conditions: S. cerevisiae sgs1 mgt1 strain, active compounds read high
In short: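 Growth of a repair-deficient yeast mutant was monitored after compound treatment and expressed as inhibition relative to vehicle-treated cultures.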

[3] = NCI Yeast Anticancer Drug Screen. Data for the CLN2oe strain (AID 163);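 note: 0% = growth of vehicle-only control cultures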; conditions: S. cerevisiae CLN2oe strain, active compounds read high
In short: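 Cells of an engineered yeast line with disturbed cell-cycle regulation are treated with compound. Inhibition of growth is then calculated relative to the vehicle-treated reference.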

[4] = NCI Yeast Anticancer Drug Screen. Data for the cln2 rad14 strain (AID 165);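 note: 0% = growth equal to vehicle treated cultures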; conditions: S. cerevisiae cln2 rad14 strain, active compounds read high
In short: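 Strain: cln2 rad14 yeast, altered in cell cycle control and DNA damage repair. Read-out: growth inhibition vs vehicle.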

[5] = NCI Yeast Anticancer Drug Screen. Data for the bub3 strain (AID 167); conditions: S. cerevisiae bub3 mutant strain, active compounds read high
In short: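 Readout: yeast growth inhibition, expressed relative to vehicle-only wells. The test organism is a mutant strain from a panel with lesions in DNA repair or checkpoint genes.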

[6] = NCI Yeast Anticancer Drug Screen. Data for the wt2 strain (AID 169);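 note: 0% = growth of vehicle-treated yeast cultures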; conditions: S. cerevisiae wt2 strain growth inhibition, active compounds read high
In short: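 Growth of compound-treated yeast is measured and expressed as inhibition relative to vehicle-only controls.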

[7] = NCI Yeast Anticancer Drug Screen. Data for the mlh1 strain (AID 171);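 note: 0% = growth of vehicle-treated control cultures of the same strain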; conditions: S. cerevisiae mlh1 strain growth inhibition, active compounds read high
In short: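 Test agents were incubated with yeast bearing a defined DNA damage repair or cell cycle control alteration; values are growth inhibition normalised to vehicle-treated cultures.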

[8] = NCI Yeast Anticancer Drug Screen. Data for the sgs1 strain (AID 173);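 note: 0% = growth of vehicle-only control cultures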; conditions: S. cerevisiae sgs1 mutant, active compounds read high
In short: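 Strain with an altered DNA repair or cell cycle pathway exposed to compound. Growth then measured. Value = inhibition versus vehicle control.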

[9] = NCI Yeast Anticancer Drug Screen. Data for the mlh1 rad18 strain (AID 175); conditions: S. cerevisiae mlh1 rad18 strain growth inhibition, active compounds read high
In short: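 A repair-deficient yeast strain is exposed to test compound, and growth is scored relative to vehicle-treated controls.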

[10] = NCI Yeast Anticancer Drug Screen. Data for the rad18 strain (AID 177); conditions: S. cerevisiae rad18 mutant growth inhibition, active compounds read high
In short: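 DNA-repair-defective yeast; compound treatment; growth inhibition scored against vehicle.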

[11] = NCI Yeast Anticancer Drug Screen. Data for the rad52 strain (AID 147);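 note: 0% = growth of vehicle-treated control cultures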; conditions: S. cerevisiae rad52 mutant growth inhibition, active compounds read high
In short: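 Growth of repair-deficient yeast cells was compared between compound-treated and vehicle-treated cultures to give percent inhibition.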

[12] = NCI Yeast Anticancer Drug Screen. Data for the wt1 strain (AID 149);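 note: 0% = growth of vehicle-treated wt1 cultures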; conditions: S. cerevisiae wt1 strain (SPY 50644) growth inhibition, active compounds read high
In short: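 Growth inhibition read against vehicle controls after compound exposure of the wt1 yeast strain.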

[13] = NCI Yeast Anticancer Drug Screen. Data for the rad50EPP+ strain (AID 151);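 note: 0% = growth of vehicle-treated control cultures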; conditions: S. cerevisiae rad50 mutant strain, active compounds read high
In short: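 Measured: growth inhibition of rad50EPP+ yeast. Reference: vehicle-treated controls. Screen uses strains with defined genetic alterations in DNA damage repair or cell cycle control.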

[14] = NCI Yeast Anticancer Drug Screen. Data for the rad50 strain (AID 155);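 note: 0% = growth of vehicle-only cultures of the same strain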; conditions: S. cerevisiae rad50 strain growth inhibition, active compounds read high
In short: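 Readout: growth inhibition relative to vehicle-treated cultures. Compound exposure was carried out in a genetically defined yeast strain deficient in DNA damage repair.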

[15] = NCI Yeast Anticancer Drug Screen. Data for the mec2-1 strain (AID 157); conditions: S. cerevisiae mec2-1 strain, active compounds read high
In short: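 Compounds were applied to mec2-1 yeast cells. Their growth was then compared with that of vehicle-treated cultures to give growth inhibition.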

[16] = at 5.0 µM (retest, dose inferred, filed as 0.5)
[17] = at 50.0 µM (retest, dose inferred, filed as 5.0)

Measured: growth inhibition

BrCc1cccc2ccc3cccc(CBr)c3c12
inactive: [1]; at 11.0 µM -2% | [1]; at 33.0 µM -2% | [1]; at 100.0 µM 2% | [2]; [16] -3% | [3]; at 1.2 µM -2% | [3]; at 3.7 µM 0% | [3]; at 11.0 µM -3% | [3]; at 33.0 µM -13% | [3]; at 100.0 µM -12% | [4]; [16] -15% | [4]; [17] 21% | [4]; at 50.0 µM -24% | [5]; at 1.2 µM -12% | [5]; at 3.7 µM -14% | [5]; [16] 4% | [5]; at 11.0 µM -8% | [5]; at 33.0 µM -11% | [5]; [17] 50% | [5]; at 50.0 µM 65% | [5]; at 100.0 µM -6% | [6]; at 1.2 µM -2% | [6]; at 3.7 µM -5% | [6]; at 11.0 µM -4% | [6]; at 33.0 µM -6% | [6]; at 100.0 µM -4% | [7]; at 1.2 µM -3% | [7]; at 3.7 µM -3% | [7]; at 11.0 µM -2% | [7]; at 33.0 µM -2% | [7]; at 100.0 µM 1% | [8]; at 1.2 µM -3% | [8]; at 3.7 µM -3% | [8]; at 11.0 µM -4% | [8]; at 33.0 µM -3% | [8]; at 100.0 µM -1% | [9]; [16] -1% | [10]; at 1.2 µM -4% | [10]; at 3.7 µM 0% | [10]; at 11.0 µM -1% | [10]; at 33.0 µM 0% | [10]; at 100.0 µM 11%
active: [2]; [17] 85% | [2]; at 50.0 µM 72% | [9]; [17] 96% | [9]; at 50.0 µM 73.5%

O=C1CSc2cc([N+](=O)[O-])ccc2N1
active: [5]; at 33.0 µM 74% | [5]; [17] 79% | [5]; at 50.0 µM 70.2% | [5]; at 100.0 µM 91%
inactive: [11]; at 1.2 µM 10% | [11]; at 3.7 µM 6% | [11]; at 11.0 µM 9% | [11]; at 33.0 µM 16% | [11]; at 100.0 µM 15% | [12]; at 1.2 µM 4% | [12]; at 3.7 µM 12% | [12]; at 11.0 µM 5% | [12]; at 33.0 µM 18% | [12]; at 100.0 µM -20% | [13]; at 1.2 µM -9% | [13]; at 3.7 µM 3% | [13]; at 11.0 µM -4% | [13]; at 33.0 µM 3% | [13]; at 100.0 µM -6% | [14]; at 1.2 µM -20% | [14]; at 3.7 µM -6% | [14]; [16] -1% | [14]; at 11.0 µM -22% | [14]; at 33.0 µM -18% | [14]; [17] -14% | [14]; at 50.0 µM 21.1% | [14]; at 100.0 µM -17% | [15]; at 1.2 µM -4% | [15]; at 3.7 µM -5% | [15]; [16] -31% | [15]; at 11.0 µM -10% | [15]; at 33.0 µM -21% | [15]; [17] -12% | [15]; at 50.0 µM -18.1% | [15]; at 100.0 µM -22% | [1]; at 1.2 µM -16% | [1]; at 3.7 µM -7% | [1]; at 11.0 µM -6% | [1]; at 33.0 µM -10% | [1]; at 100.0 µM -11% | [2]; [16] -14% | [2]; [17] -14% | [2]; at 50.0 µM -11% | [3]; at 1.2 µM -3% | [3]; at 3.7 µM -14% | [3]; at 11.0 µM -8% | [3]; at 33.0 µM -19% | [3]; at 100.0 µM -13% | [4]; [16] 23% | [4]; [17] 27% | [4]; at 50.0 µM 22.4% | [5]; at 1.2 µM 8% | [5]; at 3.7 µM 9% | [5]; [16] 0% | [5]; at 11.0 µM 23% | [6]; at 1.2 µM 19% | [6]; at 3.7 µM 23% | [6]; at 11.0 µM 14% | [6]; at 33.0 µM 21% | [6]; at 100.0 µM 4% | [8]; at 1.2 µM 19% | [8]; at 3.7 µM 19% | [8]; at 11.0 µM 17% | [8]; at 33.0 µM 36% | [8]; at 100.0 µM 11% | [9]; [16] -15% | [9]; [17] -2% | [9]; at 50.0 µM -5.25% | [10]; at 1.2 µM 0% | [10]; at 3.7 µM -18% | [10]; at 11.0 µM -3% | [10]; at 33.0 µM -2% | [10]; at 100.0 µM -13%

CCOC(=O)C1=C(C(=O)c2ccccc2)C(c2ccccc2[N+](=O)[O-])C(C(=O)c2ccccc2)=C(C(=O)OCC)N1
active: [14]; at 50.0 µM 71.6% | [5]; [17] 86%
inactive: [11]; at 1.2 µM -2% | [11]; at 3.7 µM 0% | [11]; at 11.0 µM -1% | [11]; at 33.0 µM 1% | [11]; at 100.0 µM 11% | [12]; at 1.2 µM -2% | [12]; at 3.7 µM -1% | [12]; at 11.0 µM -1% | [12]; at 33.0 µM -1% | [12]; at 100.0 µM -4% | [13]; at 1.2 µM 1% | [13]; at 3.7 µM 7% | [13]; at 11.0 µM 13% | [13]; at 33.0 µM 18% | [13]; at 100.0 µM 27% | [14]; at 1.2 µM 0% | [14]; at 3.7 µM -1% | [14]; [16] 2% | [14]; at 11.0 µM -2% | [14]; at 33.0 µM 1% | [14]; [17] 60% | [14]; at 100.0 µM 17% | [15]; at 1.2 µM -3% | [15]; at 3.7 µM -3% | [15]; [16] -4% | [15]; at 11.0 µM -3% | [15]; at 33.0 µM -1% | [15]; [17] 20% | [15]; at 50.0 µM 18.6% | [15]; at 100.0 µM 10% | [1]; at 1.2 µM 0% | [1]; at 3.7 µM 2% | [1]; at 11.0 µM 8% | [1]; at 33.0 µM 9% | [1]; at 100.0 µM 29% | [2]; [16] 9% | [2]; [17] 16% | [2]; at 50.0 µM 41.8% | [3]; at 1.2 µM 0% | [3]; at 3.7 µM 0% | [3]; at 11.0 µM 2% | [3]; at 33.0 µM 3% | [3]; at 100.0 µM 0% | [4]; [16] 7% | [4]; [17] 39% | [4]; at 50.0 µM 16.9% | [5]; at 1.2 µM 6% | [5]; at 3.7 µM 8% | [5]; [16] 3% | [5]; at 11.0 µM 11% | [5]; at 33.0 µM 10% | [5]; at 50.0 µM 19% | [5]; at 100.0 µM 42% | [6]; at 1.2 µM -2% | [6]; at 3.7 µM -1% | [6]; at 11.0 µM -1% | [6]; at 33.0 µM 0% | [6]; at 100.0 µM 10% | [7]; at 1.2 µM -1% | [7]; at 3.7 µM -2% | [7]; at 11.0 µM -2% | [7]; at 33.0 µM 1% | [7]; at 100.0 µM 20% | [9]; [16] -21% | [9]; [17] 61% | [9]; at 50.0 µM 65.6%
